In the library only some 11% were active in any assay of this set; here they are far more common.
IMPase inh – IMPase inhibition in cells. P97697. 120,000 tested, under 10 active. inhibition (IP1 accumulation), % at 46.1 µM. CHO-M1 cells, IP1 accumulation, HTRF TR-FRET ratio; active = well fitted curve in the direction sought with a large enough effect in the signal ratio, not every such curve was filed as active; inconclusive = small, poorly fitted or top-dose-only effect, or a change in a side signal; inactive = no such curve, though single readings can be large or run the other way; the % refers to the signal ratio;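 note: cells stimulated with carbachol in lithium chloride buffer; plate controls were DMSO basal wells for no effect and reference inhibitor wells for full effect; higher means more IMPase inhibition seen as more IP1 and lower FRET ratio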
Target sequence (P97697 whole entry, looked up): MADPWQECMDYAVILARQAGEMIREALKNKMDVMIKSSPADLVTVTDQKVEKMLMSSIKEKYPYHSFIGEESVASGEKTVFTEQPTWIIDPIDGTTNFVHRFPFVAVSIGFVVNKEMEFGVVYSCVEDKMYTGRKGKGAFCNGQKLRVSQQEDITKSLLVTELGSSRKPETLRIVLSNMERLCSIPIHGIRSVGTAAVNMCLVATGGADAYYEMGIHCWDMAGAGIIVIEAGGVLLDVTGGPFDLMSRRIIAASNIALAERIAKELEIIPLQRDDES
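Seeded CHO-M1 cells were dosed with compound at up to 46 uM, stimulated with carbachol for 30 min, then lysed in IP-One detection reagents. Higher IP1 lowers the TR-FRET signal.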
IMPase Li cell – IMPase inhibition in cells with lithium potentiation. Potency, µM (series often up to 59.4 µM), without a hit: at the highest dose activity, negative = IMPase inhibition, most hits filed as inhibitors. AID 1457. 210,000 compounds, 0.35% hits. CHO-M1 cells, IP1 TR-FRET (IP-One), carbachol + lithium; active = well fitted inhibition curve with a large enough effect; inconclusive = small, poorly fitted or top-dose-only effect; inactive = no such curve, though single readings can be large or run the other way;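 note: IP1 builds up when IMPase is blocked and the TR-FRET signal falls; potency is the fitted concentration of half-maximal effect; plate controls were basal vehicle for no effect and high inhibitor control for full effect; nearly all actives have a fitted effect of over 50% in size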
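Test compounds were applied to CHO-M1 cells previously cultured for 16–30 h at 2000 per well. A small lithium amount accompanied them; after 30 min at 37C, IP1 was quantified by TR-FRET.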
ALDH1A1 block – ALDH1A1 (human) enzyme inhibition; Purified ALDH1A1, NADH fluorescence, propionaldehyde substrate; Potency, µM (highest dose often 75.3 µM), for the others: at the highest dose activity, negative = inhibition, actives largely listed as inhibitors; 220,000 compounds, 7.3% hits; AID 1030;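 note: potency is the fitted concentration of half-maximal effect; plate controls were no enzyme wells and a reference inhibitor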
PNC assembly inh – blocks assembly of the perinucleolar compartment; AID 2417; 140,000 compounds, 3.1% hits; PC3M PTB-GFP, PNC prevalence imaging, 16 h; active compounds read low; activity change (PNC), negative = inhibition, % at 10 µM;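 active = readout at or below -70, meaning at least 70% loss of cells showing the perinucleolar compartment, a nuclear body marking cancer cells; inconclusive = readout between -30 and a set limit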;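 note: plate controls were DMSO wells for no effect and camptothecin positive control wells for full effect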
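Compounds are pinned in duplicate onto adhered PC3M cells stably expressing GFP-tagged PTB and incubated 16 h at 37 C. Cells are then fixed, nuclei stained with Hoechst, and PNC-positive cells counted.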
HPGD inh – inhibitors of human 15-hydroxyprostaglandin dehydrogenase (HPGD); P15428; purified HPGD, NADH fluorescence kinetic, PGE2 substrate; Potency, µM, without a hit: at the highest dose activity change, negative = inhibition, hits mostly inhibitors; 150,000 compounds, 4.3% hits; AID 894; note: potency is the fitted concentration of half-maximal effect
Target sequence (P15428 whole entry, looked up): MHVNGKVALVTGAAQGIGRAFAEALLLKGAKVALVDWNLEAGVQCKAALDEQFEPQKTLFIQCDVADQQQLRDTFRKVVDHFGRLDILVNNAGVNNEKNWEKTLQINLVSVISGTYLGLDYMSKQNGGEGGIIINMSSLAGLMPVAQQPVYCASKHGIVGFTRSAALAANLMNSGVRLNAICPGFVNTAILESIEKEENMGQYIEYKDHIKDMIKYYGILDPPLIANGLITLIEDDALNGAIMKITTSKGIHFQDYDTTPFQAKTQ
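NADH formation kinetics: reaction with 30 uM PGE2 and 1 mM NAD+ (final), 20 nM enzyme, Tris-HCl pH 8 with Tween 20, after 15 min compound preincubation at room temperature. Fluorescence change, last versus first of five reads.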
* = called active by the depositor; [ ] = remark or other dose. Unless noted, calls come from the whole dose curve; as a rule, active = well fitted inhibition curve with a large enough effect (not every such curve was filed as active); inconclusive = small, poorly fitted or top-dose-only effect, or another doubt; inactive = no such curve, though single readings can be large or run the other way. Unless noted, % is set by controls: 0 for no effect and ±100 for the full control effect.

COc1ccc(C(=O)C2=NN(C(C)=O)CC2c2ccco2)cc1 (configuration not stated) was read as IMPase Li cell 6% and ALDH1A1 block inconclusive.
Screening O=C(NC1CCCCC1)c1ccc(S(=O)(=O)c2ccccc2Cl)c([N+](=O)[O-])c1 returned IMPase Li cell 13%, ALDH1A1 block -8%, PNC assembly inh -28 and HPGD inh -9%.
For CCOC(=O)c1c(NC(=O)COc2ccc(C(C)(C)C)cc2)sc2c1CCCC2 the results were IMPase inh -5.
`CC1(C)CC(=O)C(N=Nc2ccc(-c3ccccc3)cc2)=C(O)C1` gave IMPase Li cell 19% and ALDH1A1 block inconclusive.
`Cc1ccc(C)c(NC(=O)CN(C)C(=O)[C@@H](NC(N)=O)C(C)C)c1` gave IMPase Li cell -2% and ALDH1A1 block -2%.
For CO[C@H]1COC(=O)C/C=C\[C@H](C)[C@@H](OC)COC(=O)C/C=C\[C@@H]1C the results were ALDH1A1 block 2%[13.5 µM].
`Cc1ccc2c(c1)-c1cc(C)nn1C(c1cc(Br)ccc1O)N2` (configuration not stated) gave IMPase inh 4.
For CCCN1C(=O)/C(=C/c2ccc(C)o2)SC1=Nc1ccc(OC)cc1 the results were IMPase inh 7, IMPase Li cell 17%[38.3 µM], ALDH1A1 block 3.5µM*, PNC assembly inh 31 and HPGD inh 25µM*.
Screening CCOC(=O)c1cc(C#N)c(=S)[nH]c1C returned IMPase Li cell -12% and ALDH1A1 block 3.5µM*.
`CC/C(=N\NC(=O)c1ccc(-c2ccccc2)cc1)C12CC3CC(CC(C3)C1)C2` gave IMPase inh -5, IMPase Li cell 1%[38.3 µM], ALDH1A1 block 13µM*, PNC assembly inh 0 and HPGD inh -25%.
O=C(C1=C[C@@H](c2ccccc2)C[C@@H](OCc2ccc(CO)cc2)O1)N1CCCCCCC1 was read as IMPase Li cell 15% and ALDH1A1 block 25µM*.
`CCn1c(CSc2nnc(-c3ccc4c(c3)OCO4)o2)nc2cc(S(=O)(=O)N(C)C)ccc21` gave IMPase inh 8, IMPase Li cell 22%[38.3 µM], ALDH1A1 block inconclusive, PNC assembly inh -26 and HPGD inh -14%.
Cn1c(=O)c2c(nc(N3CCOCC3)n2Cc2cccc(Br)c2)n(C)c1=O was read as IMPase inh 9.
O=C(COc1ccc(Br)cc1)N1CCN(c2ccc([N+](=O)[O-])c(N3CCCCC3)c2)CC1 was read as IMPase inh 2, ALDH1A1 block 4µM* and PNC assembly inh -8.
`Cn1c(-c2ccc(F)cc2)cnc1NCc1cccc(F)c1` gave IMPase inh 10, IMPase Li cell -6%[38.3 µM], ALDH1A1 block 6.3µM*, PNC assembly inh 65 and HPGD inh 16µM*.
For O=C(c1cccnc1)N1CCN(Cc2cccc(Br)c2)CC1 the results were IMPase inh 5, IMPase Li cell 9%[38.3 µM], ALDH1A1 block 10µM*, PNC assembly inh -14 and HPGD inh -11%.
C=CCn1c(SCC(=O)c2cccs2)nc2sc(CC)cc2c1=O was read as IMPase inh 22, IMPase Li cell 10%[38.3 µM], ALDH1A1 block 3.5µM*, PNC assembly inh -6 and HPGD inh -16%.
For CCCCNC1C(CC)C(CCC)C(C#N)(C#N)C1(C#N)C#N (configuration not stated) the results were IMPase inh -8[1.84 µM], IMPase Li cell 26%[38.3 µM], ALDH1A1 block -4%, PNC assembly inh 11 and HPGD inh -23%.
For COC(=O)CN1C(=O)N/C(=C/c2cc(Cl)c(OC)c(OC)c2)C1=O the results were IMPase Li cell -7% and ALDH1A1 block 4µM*.
Screening Cc1cccn2cc(-c3cccc(NC(=O)C(C)C)c3)nc12 returned IMPase inh -2.
For Cc1ccc(C)c(NC2=CC(=O)CC(C)(C)C2)c1C#N the results were IMPase inh -4, IMPase Li cell 3%[38.3 µM], ALDH1A1 block 13µM*, PNC assembly inh -9 and HPGD inh -11%.
Screening CC(NC(=O)c1ccco1)c1cccc2ccccc12 (configuration not stated) returned IMPase inh 9, IMPase Li cell 3%, ALDH1A1 block -8%, PNC assembly inh 6 and HPGD inh -8%.
CCc1ccc(NC(=O)C2C3/C=C\CCCCC32)cc1 (configuration not stated) was read as IMPase Li cell 0%, ALDH1A1 block 1%, PNC assembly inh -19 and HPGD inh -13%.
CC1=CC2C(C)(C)CC(=O)C[C@]2(C)CC1COc1ccc2c(c1)CC(=O)C=C2 (some centres not stated) was read as IMPase Li cell 12%, ALDH1A1 block inconclusive and HPGD inh inconclusive.
`O=C(c1ccc2c(c1)OCO2)C1CCCN(C(=O)NCc2ccccc2)C1` (configuration not stated) gave IMPase Li cell 10% and ALDH1A1 block -8%.
O=C(NCCCN1CCOCC1)C(=O)NCc1ccco1 was read as IMPase Li cell -2% and ALDH1A1 block 11%.
`CN(Cc1ccccc1)C(=O)COC(=O)/C=C/c1ccco1` gave IMPase Li cell -1% and ALDH1A1 block inconclusive.
For COc1cccc(CNC(=O)C2CCN(S(=O)(=O)N3CCCCC3)CC2)c1 the results were IMPase inh -4, IMPase Li cell -2%[38.3 µM], ALDH1A1 block 10µM*, PNC assembly inh 11 and HPGD inh -12%.
O=C(NCCCN1CCCC1=O)c1ccc2c(=O)n(Cc3ccco3)c(=S)[nH]c2c1 was read as IMPase Li cell -5%, ALDH1A1 block 13µM*, PNC assembly inh inconclusive and HPGD inh -4%.
`Cn1[nH]c(CSc2ccc(Cl)cc2)cc1=O` gave IMPase Li cell 4% and ALDH1A1 block 1.8µM*.
COc1cc(O)c(C(=O)c2ccccc2)cc1O was read as IMPase Li cell 16%, ALDH1A1 block -12% and HPGD inh 4.5µM*.
